The record followed here is PubChem BioAssay (NCATS).

Results filed as inconclusive are left out. Calls of active or inactive are those of the source. Unless noted, calls follow the shape of the dose curve; as a rule, active = well fitted curve in the direction sought with a large enough effect; inconclusive = small, poorly fitted or top-dose-only effect, or another doubt; inactive = no such curve, though single readings can be large; an effect the other way counts as inactive or inconclusive.

The target of assay [1] is Aldehyde dehydrogenase, mitochondrial (Homo sapiens) (UniProt P05091). Briefly: qHTS for Inhibitors of the Aldehyde Dehydrogenase Family (ALDH2) Confirmatory screens (AID 2061303; active = well fitted inhibition curve with a large enough effect; title and protocol of this record describe different tests; also: nearly all actives have a fitted effect of over 45% in size; also: potency is read from the fitted curve at half-maximal effect).
Assay [2] in a line: qHTS for Inhibitors of the Aldehyde Dehydrogenase Family (ALDH1A2, ALDH1A3, ALDH2, ALDH3A1) (AID 2061307). Also: nearly all actives have a fitted effect of over 50% in size. As to Potency: test system not described further here; potency is read from the fitted curve at half-maximal effect. On the technique in general: qHTS replaces the single test concentration by a dilution series.
Assay [3] concerns the target Aldehyde dehydrogenase, mitochondrial (Homo sapiens) (UniProt P05091). Briefly: qHTS for Inhibitors of the Aldehyde Dehydrogenase Family (ALDH2) Primary screen (AID 2061308). Also: nearly all actives have a fitted effect of over 55% in size. Also: potency is read from the fitted curve at half-maximal effect.
The target of assay [4] is Retinal dehydrogenase 2 (Homo sapiens) (UniProt O94788). Briefly: qHTS for Inhibitors of the Aldehyde Dehydrogenase Family (ALDH1A2) Confirmation screens (AID 2061314). Also: nearly all actives have a fitted effect of over 65% in size. Also: potency is read from the fitted curve at half-maximal effect.
For assay [5], the target named is Retinaldehyde dehydrogenase 3 (Homo sapiens) (UniProt P47895). Briefly: qHTS for Inhibitors of the Aldehyde Dehydrogenase Family (ALDH1A3) Primary screen (AID 2061315). Also: potency is read from the fitted curve at half-maximal effect.
Assay [6] has the same target. Briefly: qHTS for Inhibitors of the Aldehyde Dehydrogenase Family (ALDH1A3) Confirmatory screens (AID 2061311). Also: nearly all actives have a fitted effect of over 60% in size. Also: potency is read from the fitted curve at half-maximal effect.
The target of assay [7] is Aldehyde dehydrogenase 1A1 (Homo sapiens) (UniProt P00352). Put plainly: qHTS for Inhibitors of the Aldehyde Dehydrogenase Family (ALDH1A1) Confirmatory screens (AID 2061316). Also: nearly all actives have a fitted effect of over 65% in size. Also: potency is read from the fitted curve at half-maximal effect.
For assay [8], the target named is Retinaldehyde dehydrogenase 3 (Homo sapiens) (UniProt P47895). Put plainly: qHTS for Inhibitors of the Aldehyde Dehydrogenase Family (ALDH1A3) Validation screen (AID 2061312). Also: nearly all actives have a fitted effect of over 45% in size.
Assay [9] in a line: BET inhibitor-based combinations targeting novel dependencies in MECOM-rearranged (r) AML: AML-191 cell line (AID 2202236; also: potency is read from the fitted curve at half-maximal effect; nearly all actives have a fitted effect of over 35% in size). In short, it runs like this:
(§1)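 A 48 hr incubation preceded viability reading by CellTiter-Glo, with 15 min room-temperature development. Dose series had 11 points; normalization used DMSO and empty wells; AUC was computed and mean-centered per line as Z-AUC.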

A short description of assay [10]: BET inhibitor-based combinations targeting novel dependencies in MECOM-rearranged (r) AML: AML-194 cell line (AID 2202237; also: potency is read from the fitted curve at half-maximal effect; nearly all actives have a fitted effect of over 40% in size). In short, it runs like this: as §1

As for `CC(C)(C)OC(=O)N1CCN(c2ccc(NCc3ccnc(-c4ccc(C#N)cc4)n3)cc2)CC1`, the Potency in [1] is 0.504 µM (active); in assay [2], 0.357 µM (active); in [3] it was 0.282 µM (active). Further, the Potency entry in assay [4] and in [5] was “inactive” throughout.

As to `O=C1c2ccccc2NC(c2ccc(Br)o2)N1O` (stereo unspecified), the Potency in assay [1] is 5.04 µM (active); in [2], 10.1 µM (active); in assay [3], 1.41 µM (active); in assay [6], 7.12 µM (active); in assay [7], 1.79 µM (active).

With `Cc1ccc(NS(=O)(=O)c2ccc3c(c2)CC(=O)N3)cc1C`, the Potency result in [1], in assay [2], in [3], in assay [6] and in assay [5] was “inactive” in each case. Also, the Potency in assay [7] was 1.59 µM (active).

Regarding `O=C(c1ccc(-c2cc(O)c3ncccc3c2)cc1)N1CCNCC1`, the Potency entry in [1], in assay [2], in [3], in assay [5] and in assay [7] was “inactive” in each case. Besides, the Potency in [6] is 11.3 µM (active).

For the molecule `Cc1cccc(-n2cnc3cc(C(=O)N4CCC(Br)CC4)ccc32)c1`, the Potency result in assay [1], in assay [2], in assay [3], in assay [4] and in assay [5] was “inactive” each time.

Take `Cc1cc(=O)oc2c(C=O)c(O)ccc12`: the Potency entry in [1], in assay [2] and in [3] was “inactive” each time. Besides, the Potency was 12.7 µM (active) in assay [6] and 8.96 µM (active) in assay [7].

Consider `O=S1(=O)N=C(Oc2ccccc2F)c2ccccc21`, for which the Potency entry in assay [1], in [2], in assay [3], in assay [4] and in assay [5] was “inactive” in each case.

Consider `Cc1cc2c(s1)c(C=O)c(C(=O)NCc1ccccc1F)n2C`, for which the Potency entry in [1], in assay [3], in assay [4] and in [5] was “inactive” each time. Besides, the Potency in assay [2] is 1.27 µM (active).

For `Cc1cccc(C)c1-n1c(SCC(=O)NCCCCCC(=O)O)nnc1-c1cccc([S+](=O)([O-])N2CCCC2)c1`, the Potency result in assay [1], in assay [2], in assay [3], in assay [6], in assay [5] and in assay [7] was “inactive” each time.

`COc1ccc(C2Nc3ccccc3C(=O)N2Cc2ccc(C(F)(F)F)cc2)cc1COc1ccc(NC(C)=O)cc1` (stereo unspecified): the Potency in assay [1] is 0.447 µM (active); in [2], 3.57 µM (active); in [6], 2.51 µM (active); in assay [7], 22.5 µM (active). The Potency entry in [3] and in assay [5] was “inactive” in each case.

With `CN(Cc1cccs1)c1ncnc2ccc(-c3ccc4cnn(C)c4c3)cc12`, the Potency entry in assay [1], in assay [2], in assay [3], in [6], in assay [5] and in [7] was “inactive” each time.

For the molecule `O=C1Cc2cc(S(=O)(=O)N3CCN(c4ccc(C(F)(F)F)cc4)CC3)ccc2N1`, the Potency entry in assay [1], in [2], in assay [3], in assay [6], in assay [5] and in assay [7] was “inactive” each time.

As to `O=C(Nc1ccc(Cl)c(Cl)c1)Nc1nnc(NC2CCNCC2)s1`, the Potency result in [1], in assay [2], in [3] and in assay [7] was “inactive” each time. Moreover, the Potency in assay [6] was 11.3 µM (active).

Regarding `Nc1nnc(-c2cccc3ccccc23)o1`, the Potency result in assay [1], in assay [2], in assay [3], in assay [6], in assay [5] and in assay [7] was “inactive” in each case.

`O=C(c1ccccc1)N1CCN(c2nc(-c3ccc(Br)cc3)cs2)CC1`: the Potency in assay [1] and in assay [2] was 15.8 µM (active) throughout. In addition, the Potency result in assay [3], in assay [4] and in assay [5] was “inactive” each time.

For the molecule `Cc1ccc(OCCn2c(CCNC(=O)CCc3ccc(N)cc3)nc3ccccc32)cc1`, the Potency entry in assay [1], in assay [2], in assay [3], in [4] and in [5] was “inactive” in each case.

In the case of `O=C(Cc1ccc(Cl)c(Cl)c1)Nc1ccc(S(=O)(=O)Nc2cccc(C(=O)O)c2)cc1`, the Potency entry in assay [1], in assay [2], in assay [3], in assay [6], in assay [5] and in assay [7] was “inactive” throughout.

Consider `S=C(Nc1cc(Cl)ccn1)N1CCN(c2ccc3ccccc3n2)CC1`, for which the Potency in assay [1] was 7.94 µM (active); in [2], 14.1 µM (active); in assay [3] it was 1.58 µM (active); in assay [6] it was 22.5 µM (active); in assay [7], 5.65 µM (active). Moreover, in [5], the Potency entry is “inactive”.

Take `Cc1cc(C)cc(C(=O)NOCCCCCC(=O)NO)c1`: the Potency entry in [1], in [2], in [3] and in assay [4] was “inactive” in each case. The Potency in assay [5] is 6.31 µM (active).

Take `COc1cccc(OC)c1C1=Nn2c(nnc2-c2ccccc2C)SC1`: the Potency entry in assay [1], in assay [2], in assay [3], in assay [4] and in assay [5] was “inactive” each time.

On to `CCN(CC)CCOc1ccc(/C(=C(\Cl)c2ccccc2)c2ccccc2)cc1`, for which the Potency result in assay [1], in assay [2], in [3], in assay [8], in assay [4] and in [5] was “inactive” in each case. Besides, the Potency entry in [7] was “inactive”. Moreover, the Potency in [9] is 18.6 µM (active); in assay [10], 23.5 µM (active).

With `COc1ccc(-c2nc3ccccc3c(=O)n2Cc2ccc(CNC(=O)CO)cc2)cc1COc1ccc(NC(C)=O)cc1`, the Potency result in [1] and in assay [3] was “inactive” each time. In addition, the Potency in [2] is 8.96 µM (active); in [4] it was 15.9 µM (active).

In the case of `COc1ccc(C2=Nn3c(nnc3-c3ccc(OC)c(OC)c3)SC2)c(OC)c1`, the Potency entry in [1], in assay [2], in [3], in assay [6] and in assay [5] was “inactive” in each case. In addition, in assay [7], the Potency was 6.34 µM (active).

Turning to `CN(Cc1ccco1)c1ncnc2ccc(-c3cccnc3)cc12`, the Potency entry in assay [1], in assay [2], in assay [3] and in assay [5] was “inactive” throughout. Also, the figures for the Potency in [6] and in [7] were 7.98 µM (active) and 11.3 µM (active), respectively.

As for `Cc1cccc(-n2cnc3cc(C(=O)N4CCCC(C)(C)C4)ccc32)c1`, the Potency result in assay [1], in assay [2], in assay [3], in assay [4] and in [5] was “inactive” throughout.

Consider `O=C1c2ccccc2C(=O)N1c1ncccc1O`, for which the Potency entry in [1], in assay [2], in assay [3], in assay [6], in assay [5] and in assay [7] was “inactive” each time.

With `COc1cccc(CNc2ccc([S+](=O)([O-])Nc3cc4ccccc4s3)cc2)c1O`, the Potency entry in assay [1], in assay [2], in [3], in [5] and in assay [7] was “inactive” each time. Besides, the Potency in assay [6] is 11.3 µM (active).

Consider `O=C(NCCc1nc2ccccc2n1CCOc1cccc(Br)c1)C1CCCCC1`, for which the Potency entry in assay [1], in [2], in assay [3], in assay [4] and in assay [5] was “inactive” throughout.

As for `CN1CCN(C2CCN(Cc3ccc(O)c4ncccc34)CC2)CC1`, the Potency result in assay [1], in assay [2], in [3] and in [4] was “inactive” throughout.

In the case of `CCN(CC)c1cc2c(cc1S(=O)(=O)Nc1ccc(C)c(C)c1)CCC(=O)N2`, the Potency entry in assay [1], in assay [2], in assay [3], in assay [4] and in assay [5] was “inactive” each time.

In the case of `CN(C)CCCNc1ncnc2ccc(-c3ccc4c(c3)OCO4)cc12`, the Potency entry in assay [1], in assay [2], in [3], in [6], in assay [5] and in [7] was “inactive” in each case.

Consider `CCOc1ccc(C(=O)Nc2ccc(-c3nc4ccccc4[nH]3)cc2)cc1`, for which the Potency entry in assay [1], in assay [2], in assay [3], in [6], in assay [5] and in assay [7] was “inactive” throughout.

In the case of `FC(F)(F)c1ccccc1-c1nc(NCc2ccc(Cl)cc2)c2ccccc2n1`, the Potency result in assay [1], in assay [2], in assay [3], in assay [6], in [5] and in assay [7] was “inactive” each time.

`Fc1cc(Nc2nc(-c3ccncc3)nc3ccccc23)ccc1N1CCNCC1`: the Potency result in assay [1], in assay [2], in [3], in assay [4] and in [5] was “inactive” each time.

As for `N=c1c2c(ncn1-c1ccccc1)Oc1ccc3ccccc3c1C2c1ccc2c(c1)CCO2` (stereo unspecified), the Potency in assay [1] was 14.1 µM (active); in assay [2], 7.08 µM (active); in assay [6], 15.8 µM (active); in assay [7] it was 31.6 µM (active). The Potency entry in [3] and in assay [5] was “inactive” in each case.

As for `CCCCN(C)C(=O)Cn1nc(-c2ccncc2)ccc1=O`, the Potency entry in assay [1], in assay [2], in assay [3], in [4] and in assay [5] was “inactive” each time.

For the molecule `CC1(C)S[C@@H]2[C@H](NC(=O)[C@H](NC(=O)N3CCN(S(C)(=O)=O)C3=O)c3ccccc3)C(=O)N2[C@H]1C(=O)O`, the Potency entry in assay [1], in assay [2], in assay [3], in assay [8], in [4] and in assay [5] was “inactive” throughout. In addition, the Potency result in assay [7] was “inactive”.
